Inconclusive results are not listed. Unmarked numbers belong to inactive results. Active and inactive are the calls of the source. Calls come from the whole dose curve; as a rule, active = well fitted activation curve with a large enough effect; inconclusive = small, poorly fitted or top-dose-only effect; inactive = flat fitted curve, though single readings scatter.
Test: Parental Cell Counter Screen for Stat Signaling Pathway Assay
Conditions: ME-180 (cervical carcinoma) parental cells, blue fluorescence artefact counter-screen; series mostly up to 38.3 µM; activity (fluorescence increase): at the top concentration
Text: NIH Molecular Libraries Screening Centers Network [MLSCN] NIH Chemical Genomics Center [NCGC] MLSCN Grant: None NCGC Assay Overview: This assay is a counter screen for the Stat signaling pathway assay (PubChem AID 446). The Stat assay is cell-based and measures Interleukin 6 (IL-6) mediated modulation of a beta-lactamase reporter gene controlled by a STAT inducible element (SIE-bla cells, Invitrogen). IL-6 is a cytokine that signals via the JAK/STAT pathway and is implicated in cancer and inflammation. […] Compounds active in the parental ME-180 cells are likely fluorescent.
NCGC Assay Protocol Summary: Cells were trypsinized, washed in assay medium (AM, OPTI MEM with 0.5% fetal bovine serum, 0.1 mM nonessential amino acids, 1 mM sodium pyruvate, 10mM HEPES pH 7.3, 100U/ml penicillin, and 100 ug/ml streptomycin) and suspended at […] in AM. Approximately 2500 cells in 5 uL/well was dispensed into 1536-well plates and the cells were incubated overnight at 37 C. 23 nL of compound were delivered by a pin tool and 1 uL of IL-6 (40 pM final concentration in AM) was added. After plates were incubated at 37 C for 5 hrs, 1uL of detector mix (LiveBLAzerTM, Invitrogen) was added, the plates incubated at room temperature for 2.5 hrs, and fluorescence intensity at 460 and 530 nm emissions was measured at 405 nm excitation by an Envision (Perkin Elmer).
With `c1ccc2c(c1)[I+]c1ccccc1-2` the “activity (fluorescence increase)” value was 26.2%.
For `CN(N=O)c1ccc(O)c(O)c1`, the “activity (fluorescence increase)” value was 11.3%.
With `COc1cccc2c1C(=O)c1c(O)c3c(c(O)c1C2=O)C[C@](O)(/C(C)=N\O)C[C@@H]3O[C@H]1C[C@H](N)[C@@H](O)[C@H](C)O1` the “activity (fluorescence increase)” value was 4.72%.
In the case of `Cc1c2ccncc2c(C)c2c1[nH]c1ccccc12`, the Potency is reported as 15.8 µM (active).
For `CC[C@]1(O)C(=O)OCc2c1cc1n(c2=O)Cc2cc3ccccc3nc2-1`, the “activity (fluorescence increase)” value was 9.35%.
In the case of `O=c1ccc2cc(O[C@H]3O[C@@H](CO)[C@@H](O)[C@@H](O)[C@@H]3O)c(O)cc2o1`, the Potency is reported as 15.8 µM (active).
With `CCn1cnc2c(Nc3cccc(Cl)c3)nc(N[C@@H]3CCCC[C@H]3N)nc21` the “activity (fluorescence increase)” value was 13.2%.
In the case of `COC1=C(C)C(=O)c2c(c(COC(N)=O)c3n2C[C@@H]2[C@@H]3N2C)C1=O` (stereo not given in full), the Potency is reported as 12.6 µM (active).
With `COc1ccc2c3c([nH]c2c1)C(C)=NCC3` the Potency was 12.6 µM (active).
With `COC(=O)C(O)(c1ccc(NC(=O)c2ccco2)c(OC)c1)C(F)(F)F` (stereo not given) the Potency was 0.0063 µM (active).

Reference: PubChem BioAssay AID934 (National Center for Advancing Translational Sciences (NCATS), 2007)
